Data: PubChem BioAssay (EPA / NIEHS)
Active and inactive are the calls of the source. Rule for the calls: active = hit-call score of the fitted dose curve at least 0.9, where 1 is the maximum; inactive = score below 0.9.

Columns and labels:
[1] = ATG_GRE_CIS: Attagene CIS-FACTORIAL HepG2 Assay for human Glucocorticoid Response Elements (GRE) (AID 2282947); conditions: HepG2 GRE cis-reporter, Attagene multiplex mRNA; actives raise or lower the signal
Outline: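 Fluorescence intensity of reporter-specific cDNA fragments, separated by capillary electrophoresis, provides the signal. Constructs carry cis-regulating promoters in transiently transfected HepG2 liver cells; 24 h incubation; fitting is bidirectional against DMSO.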

[2] = ATG_ISRE_CIS: Attagene CIS-FACTORIAL HepG2 Assay for human Interferon Regulatory Factor 1 (IRF1) binding to an Interferon-Stimulated Response Element (ISRE) (AID 2282948); conditions: HepG2 ISRE cis-reporter (Attagene), mRNA transcription readout; actives raise or lower the signal
Outline: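 Endogenous transcription factor activity read as reporter transcript abundance via RT-PCR and capillary electrophoresis. HepG2 cells transiently transfected, 24 h chemical exposure. Gain or loss fitted against DMSO baseline.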

[3] = ATG_M_32_CIS: Attagene CIS-FACTORIAL HepG2 Assay for M32 Transcription Factor (Internal Marker) (AID 2282949); conditions: HepG2 Attagene cis-factorial M32 reporter, mRNA; actives raise or lower the signal;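 note: background control marker of the multiplexed CIS panel rather than a real target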
Outline: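 HepG2 human liver cells transiently transfected with cis-promoter-driven multiple reporter transcription units, dosed 24 h. Reporter mRNA quantified by RT-PCR, FAM-labelled primer extension, HpaI digest and capillary electrophoresis; bidirectional fit versus DMSO baseline.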

[4] = ATG_M_06_CIS: Attagene CIS-FACTORIAL HepG2 Assay for M06 Transcription Factor (Internal Marker) (AID 2282950); conditions: HepG2 Attagene CIS-FACTORIAL M06 internal marker reporter; actives raise or lower the signal
Outline: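 Steps: transfect HepG2 with multiplexed cis-element reporter constructs; dose chemical 24 h; extract RNA with DNase treatment; reverse-transcribe, PCR-amplify, 6-FAM label, HpaI digest; separate fragments by capillary electrophoresis. Activity fitted both directions versus DMSO.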

[5] = target: Hypoxia-inducible factor 1-alpha (Homo sapiens) (UniProt Q16665); assay: ATG_HIF1a_CIS: Attagene CIS-FACTORIAL HepG2 Assay for human Hypoxia Inducible Factor 1 (HIF1A) (AID 2282951); conditions: HepG2 Attagene cis-factorial HIF1a reporter transcription; actives raise or lower the signal
Sequence of Hypoxia-inducible factor 1-alpha (Homo sapiens) (Q16665 whole entry, looked up): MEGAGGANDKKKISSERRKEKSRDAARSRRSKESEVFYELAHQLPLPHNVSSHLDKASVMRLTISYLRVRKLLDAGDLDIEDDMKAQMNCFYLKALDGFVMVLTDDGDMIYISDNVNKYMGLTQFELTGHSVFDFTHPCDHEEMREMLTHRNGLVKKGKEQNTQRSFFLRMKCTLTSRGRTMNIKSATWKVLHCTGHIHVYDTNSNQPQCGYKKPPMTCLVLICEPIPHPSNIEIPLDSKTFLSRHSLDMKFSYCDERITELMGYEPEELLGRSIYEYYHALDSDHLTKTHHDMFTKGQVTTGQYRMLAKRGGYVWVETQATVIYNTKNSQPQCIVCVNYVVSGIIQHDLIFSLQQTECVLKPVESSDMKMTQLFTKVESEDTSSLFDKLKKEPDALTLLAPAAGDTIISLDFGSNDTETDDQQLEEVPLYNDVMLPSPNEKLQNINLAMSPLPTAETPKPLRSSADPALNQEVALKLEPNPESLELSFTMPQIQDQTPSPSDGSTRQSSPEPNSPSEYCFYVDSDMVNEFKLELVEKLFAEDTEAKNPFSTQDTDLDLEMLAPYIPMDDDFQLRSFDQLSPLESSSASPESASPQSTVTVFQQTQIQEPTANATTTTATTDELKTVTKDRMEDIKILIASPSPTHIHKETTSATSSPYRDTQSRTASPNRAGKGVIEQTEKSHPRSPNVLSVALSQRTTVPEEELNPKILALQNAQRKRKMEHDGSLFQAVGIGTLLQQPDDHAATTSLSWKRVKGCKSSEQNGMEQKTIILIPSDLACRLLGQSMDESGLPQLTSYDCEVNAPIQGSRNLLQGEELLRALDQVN
Outline: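 Cis-element reporter constructs were transiently transfected into HepG2 cells, which were treated for 24 h; reporter RNA was reverse-transcribed, amplified, labelled and resolved by capillary electrophoresis.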

[6] = target: Hepatocyte nuclear factor 6 (Homo sapiens) (UniProt Q9UBC0); assay: ATG_HNF6_CIS: Attagene CIS-FACTORIAL HepG2 Assay for human Hepatocyte Nuclear Factor 6 (HNF6) (AID 2282952); conditions: HepG2 Attagene cis-factorial HNF6 reporter transcription; actives raise or lower the signal
Sequence of Hepatocyte nuclear factor 6 (Homo sapiens) (Q9UBC0 whole entry, looked up, the tested form may be a part): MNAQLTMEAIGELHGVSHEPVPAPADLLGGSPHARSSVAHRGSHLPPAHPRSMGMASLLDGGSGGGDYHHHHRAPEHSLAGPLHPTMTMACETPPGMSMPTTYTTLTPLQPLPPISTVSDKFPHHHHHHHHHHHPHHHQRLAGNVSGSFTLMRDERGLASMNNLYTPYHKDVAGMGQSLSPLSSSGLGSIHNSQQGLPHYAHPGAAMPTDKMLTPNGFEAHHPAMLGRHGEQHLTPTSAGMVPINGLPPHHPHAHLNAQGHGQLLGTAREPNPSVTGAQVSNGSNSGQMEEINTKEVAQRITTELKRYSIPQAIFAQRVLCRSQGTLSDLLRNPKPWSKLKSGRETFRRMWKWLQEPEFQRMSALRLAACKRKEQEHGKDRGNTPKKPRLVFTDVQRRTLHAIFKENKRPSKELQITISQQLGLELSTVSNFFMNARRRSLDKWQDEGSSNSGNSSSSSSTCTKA
Outline: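 Using cis-element reporters in HepG2 liver cells, the assay tracks endogenous factor-driven transcription 24 h post-dosing. Signal comes from 6-FAM-labelled, HpaI-digested RT-PCR fragments, with gain or loss scored against DMSO.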

[7] = target: Heat shock factor protein 1 (Homo sapiens) (UniProt Q00613); assay: ATG_HSE_CIS: Attagene CIS-FACTORIAL HepG2 Assay for human Heat Shock Transcription Factor 1 (HSE) (AID 2282953); conditions: HepG2 HSE cis-reporter, Attagene RNA transcription; actives raise or lower the signal
Sequence of Heat shock factor protein 1 (Homo sapiens) (Q00613 whole entry, looked up, the tested form may be a part): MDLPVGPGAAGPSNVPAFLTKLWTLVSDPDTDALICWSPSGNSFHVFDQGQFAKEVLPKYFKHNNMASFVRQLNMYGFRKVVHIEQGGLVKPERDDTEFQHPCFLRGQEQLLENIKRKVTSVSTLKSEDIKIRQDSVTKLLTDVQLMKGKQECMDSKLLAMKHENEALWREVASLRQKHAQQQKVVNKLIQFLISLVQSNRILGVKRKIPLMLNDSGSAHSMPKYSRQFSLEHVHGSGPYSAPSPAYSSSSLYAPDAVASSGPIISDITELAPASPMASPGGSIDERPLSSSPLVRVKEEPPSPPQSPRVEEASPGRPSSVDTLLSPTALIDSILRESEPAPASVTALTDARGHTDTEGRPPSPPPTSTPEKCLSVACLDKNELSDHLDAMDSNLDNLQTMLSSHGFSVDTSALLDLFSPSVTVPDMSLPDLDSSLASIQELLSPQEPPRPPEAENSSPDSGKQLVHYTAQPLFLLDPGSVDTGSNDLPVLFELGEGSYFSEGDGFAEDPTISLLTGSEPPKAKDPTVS
Outline: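 Cells were transfected with cis-element-driven reporter constructs, dosed for 24 h, then total RNA was reverse-transcribed and reporter cDNA amplified, FAM-labelled and digested with HpaI. Fragments were resolved by capillary electrophoresis; gain or loss was fitted against DMSO.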

[8] = ATG_MRE_CIS: Attagene CIS-FACTORIAL HepG2 Assay for human Metal Responsive Element (MRE) (AID 2282954); conditions: HepG2 MRE cis-reporter transcription, Attagene multiplex; actives raise or lower the signal
Outline: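 Measured here is mRNA induction from an MRE cis-element reporter in HepG2 after 24 h, quantified by fluorescence of labelled RT-PCR products on capillary electrophoresis; gain- and loss-of-signal fits use DMSO as baseline.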

[9] = target: Paired box protein Pax-6 (Homo sapiens) (UniProt P26367); assay: ATG_Pax6_CIS: Attagene CIS-FACTORIAL HepG2 Assay for human Paired Box 6 (PAX6) (AID 2282956); conditions: HepG2 CIS-FACTORIAL PAX6 reporter transcription, RNA readout; actives raise or lower the signal
Sequence of Paired box protein Pax-6 (Homo sapiens) (P26367 whole entry, looked up): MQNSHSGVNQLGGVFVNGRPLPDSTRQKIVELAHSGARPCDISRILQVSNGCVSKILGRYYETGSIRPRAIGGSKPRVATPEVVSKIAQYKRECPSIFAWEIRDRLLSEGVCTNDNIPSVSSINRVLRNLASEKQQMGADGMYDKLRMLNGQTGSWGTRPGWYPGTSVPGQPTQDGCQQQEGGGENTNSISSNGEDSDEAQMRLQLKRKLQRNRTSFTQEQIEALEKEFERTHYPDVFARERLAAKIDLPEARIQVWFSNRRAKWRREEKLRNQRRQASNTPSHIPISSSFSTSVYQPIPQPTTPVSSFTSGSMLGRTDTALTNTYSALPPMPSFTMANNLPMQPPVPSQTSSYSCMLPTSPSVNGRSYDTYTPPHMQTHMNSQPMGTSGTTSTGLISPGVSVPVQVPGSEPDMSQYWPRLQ
Outline: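 Read-out is reporter transcript level, measured by RT-PCR with fluorescent primer extension and capillary electrophoresis after 24 h dosing of transfected HepG2 cells. Activity in either direction fitted relative to DMSO control.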

[10] = ATG_PXRE_CIS: Attagene CIS-FACTORIAL HepG2 Assay for human Pregnane X Receptor Element (PXRE) (AID 2282957); conditions: HepG2 Attagene CIS-FACTORIAL PXRE reporter, mRNA; actives raise or lower the signal
Outline: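 Using HepG2 transfected with multiple reporter transcription units, endogenous factor-driven transcription was scored as reporter mRNA after 24 h exposure.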

[11] = ATG_PPRE_CIS: Attagene CIS-FACTORIAL HepG2 Assay for human Peroxisome Proliferator-activated Response Element (PPRE) (AID 2282958); conditions: HepG2 PPRE cis-element reporter, Attagene transcription factor profiling; actives raise or lower the signal
Outline: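 DMSO served as negative control and baseline for bidirectional curve fitting. Signal came from PPRE-regulated reporter mRNA in HepG2 cells, measured 24 h post-dosing by RT-PCR, 6-FAM primer extension and capillary electrophoresis.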

[12] = ATG_Sox_CIS: Attagene CIS-FACTORIAL HepG2 Assay for human SRY-box transcription factor (SOX) (AID 2282960); conditions: HepG2 Attagene cis-factorial SOX reporter, mRNA; actives raise or lower the signal
Outline: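 Fluorescence-labelled cDNA fragments from reporter transcripts, sized by CE, give the signal. Cells: HepG2, transiently transfected with cis-regulated reporter units. Exposure 24 h; DMSO negative control; bidirectional curve fitting.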

[13] = target: Transcription factor Sp1 (Homo sapiens) (UniProt P08047); assay: ATG_Sp1_CIS: Attagene CIS-FACTORIAL HepG2 Assay for human Specificity Protein 1 (Sp1) (AID 2282961); conditions: HepG2 Sp1 cis-reporter transcription, actives raise or lower the signal
Sequence of Transcription factor Sp1 (Homo sapiens) (P08047 whole entry, looked up): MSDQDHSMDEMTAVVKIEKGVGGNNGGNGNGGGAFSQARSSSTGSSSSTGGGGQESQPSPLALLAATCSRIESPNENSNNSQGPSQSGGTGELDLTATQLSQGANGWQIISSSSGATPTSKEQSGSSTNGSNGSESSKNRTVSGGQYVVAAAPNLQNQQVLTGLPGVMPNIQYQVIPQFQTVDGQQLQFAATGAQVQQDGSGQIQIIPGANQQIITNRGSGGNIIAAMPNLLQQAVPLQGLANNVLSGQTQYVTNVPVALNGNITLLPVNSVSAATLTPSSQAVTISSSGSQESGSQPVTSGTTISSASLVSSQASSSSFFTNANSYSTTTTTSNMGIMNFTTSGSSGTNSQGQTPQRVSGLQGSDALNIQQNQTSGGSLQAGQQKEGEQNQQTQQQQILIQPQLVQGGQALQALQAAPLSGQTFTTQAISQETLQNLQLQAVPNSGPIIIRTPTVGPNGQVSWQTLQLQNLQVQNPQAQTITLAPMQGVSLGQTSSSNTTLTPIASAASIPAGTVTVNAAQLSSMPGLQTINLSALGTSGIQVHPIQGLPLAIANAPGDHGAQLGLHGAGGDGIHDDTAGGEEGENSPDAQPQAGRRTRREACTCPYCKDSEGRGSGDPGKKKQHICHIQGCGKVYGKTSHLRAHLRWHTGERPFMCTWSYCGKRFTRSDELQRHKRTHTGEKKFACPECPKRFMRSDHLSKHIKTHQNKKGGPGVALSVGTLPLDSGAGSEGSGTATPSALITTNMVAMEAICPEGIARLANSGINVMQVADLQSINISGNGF
Outline: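 Chemicals are dosed onto HepG2 cells transfected with multiple cis-promoter reporter constructs, and after 24 h reporter RNA is reverse-transcribed, PCR-amplified and resolved by capillary electrophoresis for fluorescence quantitation; activity is scored up or down against DMSO.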

[14] = ATG_SREBP_CIS: Attagene CIS-FACTORIAL HepG2 Assay for human Sterol Regulatory Element Binding (SREBP) (AID 2282962); conditions: HepG2 Attagene cis-factorial SREBP reporter, mRNA; actives raise or lower the signal
Outline: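 Endogenous SREBP activity read as cis-element-driven reporter transcript in transiently transfected HepG2, 24 h post-dosing; quantified via RT-PCR plus capillary electrophoresis of fluorescent fragments. Gain or loss of signal fitted relative to DMSO baseline.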

[15] = target: Signal transducer and activator of transcription 3 (Homo sapiens) (UniProt P40763); assay: ATG_STAT3_CIS: Attagene CIS-FACTORIAL HepG2 Assay for human Signal Transducer and Activator of Transcription 3 (STAT3) (AID 2282963); conditions: HepG2, Attagene cis-factorial STAT3 reporter transcription; actives raise or lower the signal
Sequence of Signal transducer and activator of transcription 3 (Homo sapiens) (P40763 whole entry, looked up, the tested form may be a part): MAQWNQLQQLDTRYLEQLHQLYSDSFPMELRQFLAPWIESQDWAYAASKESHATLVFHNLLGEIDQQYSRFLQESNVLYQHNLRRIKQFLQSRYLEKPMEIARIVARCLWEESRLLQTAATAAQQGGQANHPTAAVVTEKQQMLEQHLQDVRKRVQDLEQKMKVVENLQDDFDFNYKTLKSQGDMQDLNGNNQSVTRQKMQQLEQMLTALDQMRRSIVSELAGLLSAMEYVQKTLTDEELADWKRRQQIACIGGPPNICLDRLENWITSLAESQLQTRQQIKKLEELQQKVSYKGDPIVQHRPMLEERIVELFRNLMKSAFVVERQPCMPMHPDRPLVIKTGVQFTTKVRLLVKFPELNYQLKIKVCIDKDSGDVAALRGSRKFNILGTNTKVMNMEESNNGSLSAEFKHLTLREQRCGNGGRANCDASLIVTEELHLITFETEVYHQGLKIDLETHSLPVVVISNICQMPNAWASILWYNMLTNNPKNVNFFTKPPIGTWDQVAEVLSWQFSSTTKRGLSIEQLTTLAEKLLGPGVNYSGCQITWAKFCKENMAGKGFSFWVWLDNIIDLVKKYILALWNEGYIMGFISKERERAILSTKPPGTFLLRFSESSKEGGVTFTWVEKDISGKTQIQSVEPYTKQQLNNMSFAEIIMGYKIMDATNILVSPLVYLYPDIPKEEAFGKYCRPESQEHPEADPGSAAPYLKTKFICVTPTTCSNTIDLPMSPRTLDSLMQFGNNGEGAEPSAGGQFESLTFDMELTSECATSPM
Outline: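 Fluorescence intensity of 6-FAM-labelled reporter fragments, separated by capillary electrophoresis after RT-PCR, gave the signal. Cells were HepG2 transfected with cis-element reporter units and treated 24 h; fitting was bidirectional relative to DMSO.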

[16] = ATG_TA_CIS: Attagene CIS-FACTORIAL HepG2 Assay for human TA Basal Promoter (AID 2282964); conditions: HepG2 Attagene CIS-factorial TA basal promoter reporter; actives raise or lower the signal
Outline: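 Steps: transfect HepG2 with MRTUs; dose 24 h; isolate RNA, DNase-treat, reverse-transcribe; PCR and FAM-label reporter cDNA; digest with HpaI 2h at 37 C; run capillary electrophoresis. Activity fitted both directions against DMSO.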

[17] = ATG_TCF_b_cat_CIS: Attagene CIS-FACTORIAL HepG2 Assay for human T-Cell-Factor with beta-catenin (TCF/b-cat) (AID 2282965); conditions: HepG2 TCF/beta-catenin cis-reporter transcription, actives raise or lower the signal
Outline: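 HepG2 cells transiently transfected with cis-promoter-driven multiplexed reporter units; reporter mRNA measured 24 h after dosing by RT-PCR, FAM labelling, HpaI digestion and capillary electrophoresis. Bidirectional fitting relative to DMSO baseline.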

[18] = ATG_RORE_CIS: Attagene CIS-FACTORIAL HepG2 Assay for human RAR-related Orphan Receptor Element (RORE) (AID 2282959); conditions: HepG2 Attagene cis-factorial RORE reporter, mRNA; actives raise or lower the signal
Outline: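 Transfect HepG2 with MRTUs; treat 24 h; extract RNA; RT with oligo(dT); PCR with reporter-specific primers; 6-FAM primer extension; HpaI digest 2 h at 37 C; capillary electrophoresis. Fit vs DMSO, bidirectional.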

[19] = ATG_PBREM_CIS: Attagene CIS-FACTORIAL HepG2 Assay for human Phenobarbital-responsive Enhancer Module (PBREM) (AID 2282955); conditions: HepG2 PBREM cis-reporter, Attagene multiplexed transcription; actives raise or lower the signal
Outline: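 Multiplexed cis-reporter readout in human hepatoma HepG2 cells; PBREM-regulated transcript quantified after 24 h exposure by fluorescent RT-PCR fragment analysis. Signal changes up or down fitted relative to DMSO.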

Measured: AC50

Cc1ccc(N)c(S(=O)(=O)O)c1
not listed: [18] | [19]
inactive: all other assays above

CC(C)CCCCCCCCCCCCCCC(=O)O
not listed: [19]
inactive: all other assays above

CC/C=C\CC/C=C/CO
active: [10] 27.3 µM
not listed: [7]
inactive: all other assays above

CCOc1ccc(NC(=O)CC(C)=O)cc1
active: [5] 30.4 µM
not listed: [11] | [15] | [19]
inactive: all other assays above

O=C(c1ccccc1)C(O)c1ccccc1 (configuration not stated)
active: [10] 57 µM
not listed: [14] | [15] | [19]
inactive: all other assays above

C[C@H](CCC(=O)NCC(=O)O)[C@H]1CC[C@H]2[C@@H]3[C@H](O)C[C@@H]4C[C@H](O)CC[C@]4(C)[C@H]3C[C@H](O)[C@]12C
not listed: [5] | [7] | [10] | [11] | [19]
inactive: all other assays above

C=C[Si]1(C)O[Si](C)(C=C)O[Si](C)(C=C)O[Si](C)(C=C)O1 (configuration not stated)
active: [10] 2.51 µM
not listed: [5]
inactive: all other assays above
